The results in this text go back to the supplement of paper PMC6897291.

The assay has as its system RIVA. Put plainly: growth inhibition by drug alone (1 - RLU/untreated control) (fraction); higher = stronger inhibition. The conditions noted are these: 177Lu-lilotomab satetraxetan 0 ug/ml. As to the method: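 RIVA (RI-1) ABC-DLBCL cells were pretreated or not for 18 h with 0.5 ug/ml 177Lu-lilotomab satetraxetan (600 MBq/mg), washed and seeded (3000 cells/well) on 384-well plates pre-printed with the Selleck Cambridge Cancer Compound library. Viability was read by RealTime-Glo luminescence on days 3-6 after seeding. Effect = 1 - RLU/mean RLU of the 48 untreated no-drug control wells per plate; Bliss score = (M-E)/(1-Fa).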

Molecules are shown by their SMILES.

On to `CCOC(=O)[C@@H](C)Oc1cccc2c(=O)n(CC(=O)Nc3ccc4c(c3)OCCO4)ccc12`, for which the “growth inhibition by drug alone” value runs as follows: (10 nM, time (day): 3) -0.12; (10 nM, time (day): 4) -0.131; (10 nM, time (day): 5) -0.182; (10 nM, time (day): 6) -0.361; (100 nM, time (day): 3) 0.0368; (100 nM, time (day): 4) -0.0449. In addition, the “growth inhibition by drug alone” value is, setting by setting: (100 nM, time (day): 5) -0.0731; (100 nM, time (day): 6) -0.142.

On to `Nc1ccccc1NC(=O)c1ccc(CNC(=O)OCc2cccnc2)cc1` [Entinostat (MS-275, SNDX-275)], for which the “growth inhibition by drug alone” value runs as follows: (10 nM, time (day): 3) -0.0286; (10 nM, time (day): 4) -0.0282; (10 nM, time (day): 5) -0.046; (10 nM, time (day): 6) -0.113; (100 nM, time (day): 3) 0.288; (100 nM, time (day): 4) 0.217. Moreover, the “growth inhibition by drug alone” value was determined as 0.174 (100 nM, time (day): 5) and 0.114 (100 nM, time (day): 6).

For `COc1ccc(COc2cc3oc(=O)c4cc(C(C)O)ccc4c3cc2OC)cc1` (stereo not given) [Palomid 529], the “growth inhibition by drug alone” value (10 nM, time (day): 3) was 0.0296; the “growth inhibition by drug alone” value (10 nM, time (day): 4) worked out at 0.0604; the “growth inhibition by drug alone” value (10 nM, time (day): 5) was -0.0136; the “growth inhibition by drug alone” value (10 nM, time (day): 6) is -0.281; the “growth inhibition by drug alone” value (100 nM, time (day): 3) was -0.0737; the “growth inhibition by drug alone” value (100 nM, time (day): 4) is -0.0625. The “growth inhibition by drug alone” value is -0.0557 (100 nM, time (day): 5) and -0.118 (100 nM, time (day): 6).

As for `COc1ccc(C2CC(c3ccccc3)=NN2c2ccc(S(N)(=O)=O)cc2)cc1` (stereo not given), the “growth inhibition by drug alone” value runs as follows: (10 nM, time (day): 3) -0.0673; (10 nM, time (day): 4) -0.122; (10 nM, time (day): 5) -0.182; (10 nM, time (day): 6) -0.683; (100 nM, time (day): 3) -0.196; (100 nM, time (day): 4) -0.182. The “growth inhibition by drug alone” value runs as follows: (100 nM, time (day): 5) -0.21; (100 nM, time (day): 6) -0.396.

For the molecule `Nc1ncn([C@H]2C[C@H](O)[C@@H](CO)O2)c(=O)n1` [Decitabine], the “growth inhibition by drug alone” value reads like this: (10 nM, time (day): 3) 0.201; (10 nM, time (day): 4) 0.0484; (10 nM, time (day): 5) -0.0488; (10 nM, time (day): 6) -0.367; (100 nM, time (day): 3) 0.168; (100 nM, time (day): 4) 0.0495. Also, the “growth inhibition by drug alone” value by setting is: (100 nM, time (day): 5) -0.00108; (100 nM, time (day): 6) -0.0694.
